Screening results from PubChem.
This is a sample that favours compounds with a hit; in the whole collection about 1.5% have one here.
PINK1 modulator = PINK1 expression modulation; PINK1 immunofluorescence, high-content cytometry, 24 h; Potency, µM (series often up to 76.6 µM), hits mostly activators; 410,000 compounds, 0.2% hits; active = well fitted activation curve with a large enough effect; inconclusive = small, poorly fitted or top-dose-only effect; cell line not stated here; note: nearly all actives have a fitted effect of over 65% in size
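PINK1 protein level read as immunofluorescence by microplate cytometer in a fixed, stained stable cell line after 24 h exposure to five compound concentrations, with CCCP as control.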
BRCA1 expr up = increases BRCA1 expression; Potency, µM (titrated, usually from 46.1 µM), hits mostly activators; 380,000 compounds, 1.1% hits; MCF7-BRCA1-FFLuc reporter, luminescence, 48 h; response scale: scaled: vehicle 0%, 10 µM genistein 100%; note: nearly all actives have a fitted effect of over 80% in size
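48 h compound treatment of MCF7-BRCA1-FFLuc cells (phenol-red free MEM, 37 °C), then 15 min with luciferase substrate and luminescence imaging.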
TCR act = activates T cell receptor signaling; Potency, µM (series often up to 9.22 µM), hits mostly activators; primary human leukocytes, anti-CD3, IL-2 HTRF, 48 h; 330,000 tested, under 10 active
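Primary human leukocytes receive a-CD3 beads and test compound and are incubated 48 hr. Secreted IL-2 is then assayed by HTRF, measuring 665nm acceptor emission after 320nm excitation of the europium donor.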
pAkt inh = inhibitors of Akt phosphorylation; Neuro2A IGF-stimulated pAkt S473 HTRF, 20 min; stronger effect = lower value; activity change, % for hits at 50 µM; 360,000 compounds, 0.32% hits; AID 651550; in the data active = activity change below about -80%; inconclusive = mostly about -51% to -80%
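Single-point screen (50 µM final compound) in Neuro2A cells stimulated 20 min with 6 nM IGF at 37 deg C. After lysis, Ser473-phosphorylated Akt read by HTRF (ex 330 nm, em 615/665 nm) as the 665/615 ratio.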
Each line names hits and unclear results; the compound was inactive in the other large screens. Unless noted, calls come from the whole dose curve; as a rule, active = well fitted curve in the direction sought with a large enough effect; inconclusive = small, poorly fitted or top-dose-only effect, or another doubt; inactive = no such curve, though single readings can be large; an effect the other way counts as inactive or inconclusive.

O=C(NC1CCCCC1)C(c1ccccc1F)N(Cc1ccco1)C(=O)c1ccccn1 (centres undefined)	none
COc1ccccc1-n1cc(C(=O)NCCN2Cc3ccccc3OC(c3ccsc3)C2)cn1 (centres undefined)	none (no result: BRCA1 expr up, TCR act, pAkt inh)
CCCNC(=O)c1cc(Cl)c(NC(=O)C2=C(C)OCCS2)cc1OC	none
Cc1ccc(OCc2ccc(C(=O)Nc3ccc(S(N)(=O)=O)cc3)o2)cc1	BRCA1 expr up 10µM
O=C(Cc1c[nH]c2ccccc12)N1CCC(n2c(C3CCCO3)nc3cc(C(F)(F)F)ccc32)CC1 (centres undefined)	none (no result: BRCA1 expr up, TCR act, pAkt inh)
COc1cccc(CNC(=O)c2c(OC)cc(=O)n3c2CCN(C(=O)C2=C(C)OCCO2)CC3)c1	none (no result: BRCA1 expr up, TCR act, pAkt inh)
CCN(CC)CCCN1C(=O)C(O)=C(C(=O)c2cc3cccc(OC)c3o2)C1c1ccncc1 (centres undefined)	PINK1 modulator inconclusive, pAkt inh -89.8% (no result: TCR act)
O=C(/C=C/c1c(F)cccc1Cl)N1CCOCC1	BRCA1 expr up 10µM
COC(=O)c1cccc(C(=O)N2CCc3c(C(=O)OC)c(OCc4ccccn4)cc(=O)n3CC2)c1	none (no result: BRCA1 expr up, TCR act, pAkt inh)
COC(=O)c1ccc(NC(=O)c2nc(S(=O)(=O)Cc3ccccc3F)ncc2Cl)cc1	none (no result: TCR act, pAkt inh)
O=C(COc1ccccc1C(=O)OCC(=O)N1CCOCC1)Nc1ccc(Br)cc1	none (no result: TCR act, pAkt inh)
O=C1Nc2ccccc2/C1=C/c1cnc(-c2ccccc2)[nH]1	PINK1 modulator 44.7µM
Cc1cc(C(Br)(Br)Br)nc2ccccc12	none (no result: TCR act, pAkt inh)
Cc1ccc(C(=O)Nc2cnn(-c3ccc(C(=O)NCc4nc(-c5ccccc5)n[nH]4)cc3)c2)c(C)c1	none (no result: BRCA1 expr up, TCR act, pAkt inh)
CC1(C(=O)NC2CCCCC2)Cc2ccccc2C(=O)N1Cc1ccc(Cl)cc1 (centres undefined)	none (no result: BRCA1 expr up, TCR act, pAkt inh)
O=C(CSc1nnc2scc(-c3ccccc3)n12)NCc1ccc2c(c1)OCO2	none
Clc1cnc(N/N=C/c2ccncc2)c(Cl)c1	none
Clc1ccccc1-c1nnc(-c2ccccc2CNc2ccc(Br)cc2)o1	none (no result: BRCA1 expr up, TCR act, pAkt inh)
COc1cccc(-c2cnc(-c3ccncc3)nc2C2CCN(C(=O)Cc3csc(C)n3)CC2)c1	none (no result: BRCA1 expr up, TCR act, pAkt inh)
O=C(CN1CCCCC1)Nc1nc(-c2ccc(F)c(F)c2)cs1	BRCA1 expr up 7.08µM
CCOC(=O)/C=c1\s/c(=C\c2ccccc2C)c(=O)n1CC(=O)NCc1ccc2c(c1)OCO2	PINK1 modulator inconclusive
Cc1cc(C(=O)NCCC2=CCCCC2)no1	BRCA1 expr up 10µM
Cc1ccc(S(=O)(=O)Nc2cc(C)cc(CCNC=O)c2C)cc1	none
O=C(Nc1ccccc1)N1CCOCC1	none (no result: TCR act)
O=C(COc1ccc(Cl)cc1Cl)Nc1ccc(C(=O)Nc2ccccc2C(=O)O)cc1	none
O=C(CSc1ccc(-c2cccs2)nn1)c1cccs1	BRCA1 expr up 11.2µM
COc1cccc2oc3cc(C#CC4(O)CCCCC4)ccc3c(=O)c12	BRCA1 expr up inconclusive
O=C(O)CCCC(=O)Nc1nc(-c2ccc(F)cc2)cs1	pAkt inh -114.6%
Cc1ccc(C)c(N2CCN(S(=O)(=O)c3ccc(C(=O)N(C)C)s3)CC2)c1	none (no result: TCR act, pAkt inh)
Cc1ccc(-n2c(SCc3ccccc3F)nc3[nH]ncc3c2=O)cc1Cl	none (no result: TCR act, pAkt inh)
Cc1ccccc1C1(CC(=O)N2CC3CC4CC(C3)CC2C4)CC(=O)N(Cc2cccnc2)C1=O (centres undefined)	none (no result: BRCA1 expr up, TCR act, pAkt inh)
N[C@@H](Cc1ccc(O)cc1)C(=O)NO	none (no result: TCR act, pAkt inh)
C=CCn1c(SCC(C)=O)nc2scc(-c3ccc(C)o3)c2c1=O	BRCA1 expr up 13µM (no result: TCR act)
CCOc1nc(-c2ccc(OC)cc2)ccc1-c1noc(C)n1	none
N/C(=N\OC(=O)c1ccccc1F)c1ccc([N+](=O)[O-])cc1	BRCA1 expr up 2.8µM
Fc1ccc(/C=C/c2nnc(-c3cccs3)o2)cc1	BRCA1 expr up 2µM
CS(=O)(=O)N(CCc1ccccc1)CC(=O)NCc1cccnc1	pAkt inh -108.1%
CC(=O)c1cccc(Nc2nn(-c3ccc(OC(F)(F)F)cc3)nc2C(C)=O)c1	none (no result: BRCA1 expr up, TCR act, pAkt inh)
CC(O)(c1ccccc1)c1nc(-c2cccc(C(=O)O)c2)cs1 (centres undefined)	BRCA1 expr up 10µM (no result: TCR act, pAkt inh)
CC(C)N1CC(O)=C(c2nc3ccccc3[nH]2)C1=N	BRCA1 expr up 8.91µM
Cc1cc2nc3c(=O)n(C4CCCCC4)c(=O)[nH]c3nc2cc1N	PINK1 modulator 14µM
CCOc1ccc(CNC(=O)c2ccccc2NC(=O)c2nsc3ccccc23)cc1	none (no result: BRCA1 expr up, TCR act, pAkt inh)
Nc1ccc(N2CCCCC2)c2nonc12	none
CNc1ccc(C=C2C=CC=C2)cc1	none (no result: TCR act, pAkt inh)
COc1ccc(-c2coc3cc(OC)ccc3c2=O)cc1	BRCA1 expr up 2.8µM
COc1cc(C(=O)Nc2ccc(N(C)C)cc2)cc(OC)c1OC	PINK1 modulator 11µM (no result: TCR act)
Cc1occc1C(=O)N/N=C/c1cccs1	BRCA1 expr up 13µM (no result: PINK1 modulator)
Cc1cc2nc(-c3ccc(SCC(=O)N4CCN(C(=O)c5ccco5)CC4)nc3)[nH]c2cc1C	PINK1 modulator inconclusive, pAkt inh -94.2% (no result: TCR act)
CC(=O)N1N=C(c2ccc(Cl)cc2)CC1c1ccco1 (centres undefined)	none
Clc1cccc(Cl)c1CSc1cc2c(nn1)-c1ccccc1CC2	none
Cc1csc(NC(=O)Cc2ccccc2Cl)n1	BRCA1 expr up 10µM
N/C(CS(=O)(=O)c1ccccn1)=N\OC(=O)c1ccccc1Cl	BRCA1 expr up 2.5µM
CCCN1C(=O)c2ccccc2NC1c1ccc(OC)c(COc2ccc([N+](=O)[O-])c(C)c2)c1 (centres undefined)	none (no result: TCR act, pAkt inh)
CCc1nnc(NC(=O)c2ccc(COc3ccc(C)cc3)o2)s1	BRCA1 expr up 5µM
O=C1CCN(C(=O)Nc2cccc(Cl)c2)N1	pAkt inh -120%
CCOc1ccc(CCNC(=O)CCc2c(C)nc3cc(-c4ccccc4OC)nn3c2C)cc1	none (no result: BRCA1 expr up, TCR act, pAkt inh)
COC(=O)c1cc(S(=O)(=O)N2CCOCC2)ccc1Sc1ccccc1N	pAkt inh -99%
CC1CCN(c2oc(-c3ccccc3Cl)nc2C#N)CC1	BRCA1 expr up 6.3µM
O=C(Nc1ccc(Cl)cc1)OCc1cncs1	BRCA1 expr up 11.2µM
O=C(Oc1cccc2cccnc12)c1ccco1	pAkt inh -110%
O=[N+]([O-])c1ccc(NN=C(c2ccccc2)c2ccccc2)nc1	none
Cc1ccc(Cn2ccc(=O)c(OCc3ccccc3)c2C)cc1	BRCA1 expr up 11µM
Cc1csc(NC(=O)c2ccccc2O)n1	pAkt inh -99%
O=C(O)CN1C(=O)/C(=C/C=C/c2ccccc2)SC1=S	none
COC(=O)Nc1nc(C)c(C(=O)N(C)C)s1	pAkt inh -127%
CCN(CC)CCCN1C(=O)C(O)=C(C(=O)c2cc3ccccc3o2)C1c1ccccn1 (centres undefined)	pAkt inh -94.6%
COc1cc(=O)n2c(c1C(=O)NCc1ccco1)CCN(C(=O)c1c(F)ccc(F)c1F)CC2	none (no result: BRCA1 expr up, TCR act, pAkt inh)
Cc1ccc(C(=O)NCCc2nnc3n2CCN(Cc2ccc4ccccc4c2)CC3)c(C)c1	none (no result: BRCA1 expr up, TCR act, pAkt inh)
COc1ccccc1C1CN(CC(=O)N2CCC(C(O)c3ccccn3)CC2)Cc2ccccc2O1 (centres undefined)	none (no result: BRCA1 expr up, TCR act, pAkt inh)
